Our source for the Percent Effect values is ChEMBL document CHEMBL3988442, “University of Dundee, Small-Polar-MMV Screening Library” (2021).

For some of these results: Entries with a potency or affinity are not part of this list.

Common to all, as to design: scale not given: direction of the effect not stated beside the values
The target of experiment [1] is Protein translocase subunit SecA (Escherichia coli (strain K12)) (UniProt P10408). Briefly: Assay to Identify E. coli SecA ATPase Inhibitors. Particulars: 30 µM. The experiment is classed as functional.
Experiment [2] deals with T1, Ubiquitin-activating enzyme e1, putative (Leishmania donovani (strain BPK282A1)) (UniProt E9BSI1).
T1 sequence (whole entry): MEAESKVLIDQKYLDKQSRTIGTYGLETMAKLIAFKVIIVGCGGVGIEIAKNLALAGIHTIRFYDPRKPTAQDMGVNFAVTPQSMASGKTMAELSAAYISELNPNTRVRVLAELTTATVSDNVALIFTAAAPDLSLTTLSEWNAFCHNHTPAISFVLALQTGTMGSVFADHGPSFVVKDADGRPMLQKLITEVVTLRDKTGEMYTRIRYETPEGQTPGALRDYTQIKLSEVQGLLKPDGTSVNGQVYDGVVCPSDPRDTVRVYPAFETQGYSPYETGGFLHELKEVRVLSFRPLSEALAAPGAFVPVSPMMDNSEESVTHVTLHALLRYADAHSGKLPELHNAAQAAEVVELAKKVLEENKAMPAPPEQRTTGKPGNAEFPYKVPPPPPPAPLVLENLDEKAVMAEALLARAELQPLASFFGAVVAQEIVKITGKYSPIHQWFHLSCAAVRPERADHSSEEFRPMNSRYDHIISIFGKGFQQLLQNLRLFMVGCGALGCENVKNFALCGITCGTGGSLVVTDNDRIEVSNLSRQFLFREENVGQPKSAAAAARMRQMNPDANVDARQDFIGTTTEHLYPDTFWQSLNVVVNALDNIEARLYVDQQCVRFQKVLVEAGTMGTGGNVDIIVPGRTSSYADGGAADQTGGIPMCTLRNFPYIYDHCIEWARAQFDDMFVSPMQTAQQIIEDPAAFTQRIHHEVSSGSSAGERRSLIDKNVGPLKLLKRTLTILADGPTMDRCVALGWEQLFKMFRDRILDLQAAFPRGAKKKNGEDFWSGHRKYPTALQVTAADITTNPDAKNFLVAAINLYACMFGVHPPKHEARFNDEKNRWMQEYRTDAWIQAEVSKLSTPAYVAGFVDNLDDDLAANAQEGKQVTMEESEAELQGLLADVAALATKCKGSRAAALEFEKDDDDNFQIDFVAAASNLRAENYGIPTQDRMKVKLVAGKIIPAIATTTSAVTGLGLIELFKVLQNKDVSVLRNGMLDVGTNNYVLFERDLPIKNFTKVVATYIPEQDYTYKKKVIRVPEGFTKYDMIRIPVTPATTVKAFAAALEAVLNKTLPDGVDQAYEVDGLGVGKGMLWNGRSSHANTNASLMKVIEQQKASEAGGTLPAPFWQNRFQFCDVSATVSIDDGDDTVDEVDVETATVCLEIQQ
Briefly: Leishmania donovani Ubiquitin Activating Enzyme (LdE1). The experiment is classed as functional. Particulars: 30 µM.

In experiment [3] the target is Sialic acid-binding Ig-like lectin 9 (Homo sapiens) (UniProt Q9Y336). Briefly: Hs-Siglec9 ALPHAscreen SOP 20170721. The following applies: 10 µM.
In another experiment the test system is Trypanosoma cruzi. The experiment is described as follows: Trypanosoma cruzi phosphomannomutase and mannose-1-phosphate guanylyltransferase assay. Format: functional. The following applies: 10 µM.
For experiment [4], the target named is T2, Arginase-2, mitochondrial (Homo sapiens) (UniProt P78540).
T2 sequence (whole entry): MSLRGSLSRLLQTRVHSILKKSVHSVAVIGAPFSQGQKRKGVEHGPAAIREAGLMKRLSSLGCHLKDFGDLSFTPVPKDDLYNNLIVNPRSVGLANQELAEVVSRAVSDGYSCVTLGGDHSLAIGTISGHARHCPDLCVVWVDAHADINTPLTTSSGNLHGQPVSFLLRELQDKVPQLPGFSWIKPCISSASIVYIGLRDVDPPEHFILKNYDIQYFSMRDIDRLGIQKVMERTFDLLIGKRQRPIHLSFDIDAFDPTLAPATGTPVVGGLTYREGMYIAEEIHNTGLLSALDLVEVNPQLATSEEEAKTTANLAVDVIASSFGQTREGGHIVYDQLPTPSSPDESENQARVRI
The experiment is described as follows: in vitro enzyme assay to detect the production of urea directly proportional to the activity of Arginase II. Further: in the data most compounds retested in dose-response had high values. Format: functional. The following applies: 33.3 µM.

Experiment [5] concerns the target T3, Proteasome subunit beta (Trypanosoma cruzi) (UniProt O96673).
T3 sequence (whole entry): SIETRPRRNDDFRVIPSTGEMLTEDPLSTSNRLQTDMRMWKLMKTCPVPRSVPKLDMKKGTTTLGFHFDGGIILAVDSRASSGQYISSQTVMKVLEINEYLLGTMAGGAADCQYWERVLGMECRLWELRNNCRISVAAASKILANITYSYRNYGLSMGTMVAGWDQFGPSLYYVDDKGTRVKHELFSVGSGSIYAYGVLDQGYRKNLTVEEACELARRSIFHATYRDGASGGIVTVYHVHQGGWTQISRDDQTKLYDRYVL
Briefly: Trypanosoma cruzi proteasome chymotrypsin-like activity (TcProtChymo) assay. Further: in the data most compounds retested in dose-response had high values. The experiment is classed as functional. Particulars: 9.37 µM.

The species named for another experiment is Homo sapiens. The experiment is described as follows: To identify inhibition of the IFN signalling (Jak-Stat) pathway via expression of an eGFP reporter gene under the control of an IFN-stimulated response element (ISRE) containing MxA promoter. The following applies: 30 µM. Format: functional.
The target in experiment [6] is T4, Tyrosyl-tRNA synthetase, putative (Trypanosoma cruzi (strain CL Brener)) (UniProt Q4DSP6).
T4 sequence (whole entry): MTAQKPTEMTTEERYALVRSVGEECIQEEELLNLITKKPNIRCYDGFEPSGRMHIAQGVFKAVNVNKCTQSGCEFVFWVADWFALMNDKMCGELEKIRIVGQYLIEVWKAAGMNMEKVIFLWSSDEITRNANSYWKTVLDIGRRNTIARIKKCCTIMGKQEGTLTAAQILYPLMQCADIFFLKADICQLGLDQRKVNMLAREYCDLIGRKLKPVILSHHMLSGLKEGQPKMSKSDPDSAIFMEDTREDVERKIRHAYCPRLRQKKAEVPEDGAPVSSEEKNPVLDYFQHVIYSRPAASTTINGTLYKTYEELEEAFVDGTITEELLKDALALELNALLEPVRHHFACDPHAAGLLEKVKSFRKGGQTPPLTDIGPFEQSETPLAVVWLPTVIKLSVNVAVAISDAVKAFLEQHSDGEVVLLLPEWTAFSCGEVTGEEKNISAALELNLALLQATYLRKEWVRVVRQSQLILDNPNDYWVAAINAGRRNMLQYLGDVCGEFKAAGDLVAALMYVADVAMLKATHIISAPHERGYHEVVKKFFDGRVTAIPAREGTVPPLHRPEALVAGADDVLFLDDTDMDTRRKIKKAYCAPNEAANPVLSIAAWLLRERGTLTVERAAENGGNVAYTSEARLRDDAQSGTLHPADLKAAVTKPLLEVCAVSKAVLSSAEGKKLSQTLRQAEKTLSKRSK
Briefly: Trypanosoma cruzi tyrosyl tRNA synthetase (TcYRS) _High Tyrosine SOP. Further: in the data most compounds retested in dose-response had high values. Format: functional. The following applies: 30 µM.

Experiment [7] has as its target T4, Tyrosyl-tRNA synthetase, putative (Trypanosoma cruzi (strain CL Brener)). The experiment is described as follows: Trypanosoma cruzi tyrosyl tRNA synthetase (TcYRS) SOP. Format: functional. The following applies: 30 µM.
Experiment [8] addresses Chromo domain-containing protein 1 (Saccharomyces cerevisiae (strain ATCC 204508 / S288c) (Baker's yeast)) (UniProt P32657). Briefly: ScCHD-1 Enzyme Inhibition Assay. Further: in the data most compounds retested in dose-response had high values. Format: functional. The following applies: 30 µM.

Sialic acid-binding Ig-like lectin 9 (Homo sapiens), sequence (Q9Y336 whole entry): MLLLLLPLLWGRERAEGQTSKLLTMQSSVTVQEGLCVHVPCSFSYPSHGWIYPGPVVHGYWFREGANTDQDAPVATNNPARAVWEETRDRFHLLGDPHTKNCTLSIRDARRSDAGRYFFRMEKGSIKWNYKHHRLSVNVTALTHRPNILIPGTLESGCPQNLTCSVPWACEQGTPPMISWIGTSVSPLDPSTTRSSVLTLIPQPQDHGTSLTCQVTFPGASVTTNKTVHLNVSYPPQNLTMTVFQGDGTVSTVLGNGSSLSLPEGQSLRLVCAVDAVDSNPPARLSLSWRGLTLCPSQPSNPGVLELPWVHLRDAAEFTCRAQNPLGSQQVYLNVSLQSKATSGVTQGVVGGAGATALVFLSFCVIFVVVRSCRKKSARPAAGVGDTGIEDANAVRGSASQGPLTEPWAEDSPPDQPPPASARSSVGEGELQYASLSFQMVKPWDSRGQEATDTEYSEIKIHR
Protein translocase subunit SecA (Escherichia coli (strain K12)), sequence (P10408 whole entry): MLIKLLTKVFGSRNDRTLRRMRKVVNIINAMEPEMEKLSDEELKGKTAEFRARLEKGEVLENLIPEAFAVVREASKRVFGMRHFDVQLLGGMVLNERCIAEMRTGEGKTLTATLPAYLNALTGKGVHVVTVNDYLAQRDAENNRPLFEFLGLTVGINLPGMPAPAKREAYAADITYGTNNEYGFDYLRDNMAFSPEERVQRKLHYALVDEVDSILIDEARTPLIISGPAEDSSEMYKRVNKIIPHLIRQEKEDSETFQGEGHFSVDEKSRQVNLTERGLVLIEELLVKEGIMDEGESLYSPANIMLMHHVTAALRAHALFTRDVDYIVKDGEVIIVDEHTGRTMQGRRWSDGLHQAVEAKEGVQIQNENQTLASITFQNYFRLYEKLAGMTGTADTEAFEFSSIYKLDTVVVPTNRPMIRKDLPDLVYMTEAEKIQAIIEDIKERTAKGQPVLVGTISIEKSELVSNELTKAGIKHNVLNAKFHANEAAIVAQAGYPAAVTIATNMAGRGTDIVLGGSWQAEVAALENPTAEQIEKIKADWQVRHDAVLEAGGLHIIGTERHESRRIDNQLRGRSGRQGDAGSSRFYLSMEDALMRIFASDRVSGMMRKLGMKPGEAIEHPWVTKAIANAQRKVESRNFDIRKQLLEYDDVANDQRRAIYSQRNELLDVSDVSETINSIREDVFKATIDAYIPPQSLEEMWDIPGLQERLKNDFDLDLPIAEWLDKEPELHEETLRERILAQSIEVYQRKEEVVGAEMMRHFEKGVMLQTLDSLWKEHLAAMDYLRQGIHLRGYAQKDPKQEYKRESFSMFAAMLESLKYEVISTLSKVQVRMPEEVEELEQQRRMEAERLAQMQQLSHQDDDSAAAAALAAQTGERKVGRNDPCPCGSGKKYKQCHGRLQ
Chromo domain-containing protein 1 (Saccharomyces cerevisiae (strain ATCC 204508 / S288c) (Baker's yeast)), sequence (P32657 whole entry, the tested form may be a part): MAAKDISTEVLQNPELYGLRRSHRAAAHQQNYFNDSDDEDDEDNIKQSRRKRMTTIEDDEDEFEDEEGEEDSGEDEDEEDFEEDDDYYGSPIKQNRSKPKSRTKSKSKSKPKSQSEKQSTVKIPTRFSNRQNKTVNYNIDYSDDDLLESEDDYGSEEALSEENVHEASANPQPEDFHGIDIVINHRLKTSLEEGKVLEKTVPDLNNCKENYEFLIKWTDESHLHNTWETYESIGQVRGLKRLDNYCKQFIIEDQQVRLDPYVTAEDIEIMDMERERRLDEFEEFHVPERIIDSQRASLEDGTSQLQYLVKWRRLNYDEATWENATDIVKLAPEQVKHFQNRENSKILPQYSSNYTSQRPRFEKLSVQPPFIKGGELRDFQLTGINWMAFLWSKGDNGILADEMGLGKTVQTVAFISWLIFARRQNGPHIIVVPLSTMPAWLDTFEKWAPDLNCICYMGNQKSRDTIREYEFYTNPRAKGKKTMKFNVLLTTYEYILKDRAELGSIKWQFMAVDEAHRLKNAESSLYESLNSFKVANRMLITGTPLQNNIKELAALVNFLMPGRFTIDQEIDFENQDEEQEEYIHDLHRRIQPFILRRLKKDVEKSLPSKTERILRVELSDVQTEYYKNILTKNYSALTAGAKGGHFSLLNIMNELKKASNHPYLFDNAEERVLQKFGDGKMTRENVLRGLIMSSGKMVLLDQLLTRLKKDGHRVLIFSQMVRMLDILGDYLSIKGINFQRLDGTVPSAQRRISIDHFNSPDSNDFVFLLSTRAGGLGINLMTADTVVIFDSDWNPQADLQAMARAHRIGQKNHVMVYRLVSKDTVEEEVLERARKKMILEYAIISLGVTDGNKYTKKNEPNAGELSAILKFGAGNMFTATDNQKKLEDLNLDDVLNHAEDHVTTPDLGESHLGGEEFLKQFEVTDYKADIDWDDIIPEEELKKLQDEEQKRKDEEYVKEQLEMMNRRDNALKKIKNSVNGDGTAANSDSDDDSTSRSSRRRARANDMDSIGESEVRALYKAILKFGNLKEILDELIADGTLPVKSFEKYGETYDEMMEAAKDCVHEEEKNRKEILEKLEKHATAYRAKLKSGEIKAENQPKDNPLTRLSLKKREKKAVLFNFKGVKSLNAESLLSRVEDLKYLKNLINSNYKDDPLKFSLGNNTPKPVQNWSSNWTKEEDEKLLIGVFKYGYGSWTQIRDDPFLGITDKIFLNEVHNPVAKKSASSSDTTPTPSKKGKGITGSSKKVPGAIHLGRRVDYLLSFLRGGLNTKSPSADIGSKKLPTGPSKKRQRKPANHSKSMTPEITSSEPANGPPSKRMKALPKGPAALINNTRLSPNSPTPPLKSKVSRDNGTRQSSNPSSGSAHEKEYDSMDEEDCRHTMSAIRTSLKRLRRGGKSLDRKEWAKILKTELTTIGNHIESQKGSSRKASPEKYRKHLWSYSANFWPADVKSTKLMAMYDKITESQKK

For the compound `CCOc1ccccc1C(=O)N1CCCC1c1ncc2c(n1)CCNC2` (stereo not given), the Percent Effect in experiment [1] is -5.15%; in experiment [2], 4%; in experiment [3], -1.2%; in the experiment on Trypanosoma cruzi, -5.72%; in experiment [4], -4.42%; in experiment [5], 7.06%. Besides, the Percent Effect in the experiment listed under Homo sapiens was 10.5%; in experiment [6], -6.35%; in experiment [7] it was -2.5%; in experiment [8], -31.8%.
For `CS(=O)(=O)N1CCC2(CC1)CC(CC(=O)N1CCCC1)c1ccccc12` (stereo not given), the Percent Effect in experiment [1] was -6.42%; in [2], 6.49%; in [3] it was 10.4%; in the experiment with Trypanosoma cruzi it was -2.43%; in [4], -5.67%; in experiment [5], 2.21%. For the same compound, the Percent Effect in the experiment filed under Homo sapiens is -5.9%; in [6], 1.58%; in experiment [7] it was -7.69%; in experiment [8], 2.73%.
Consider `Cn1cccc1C(=O)N1CCCC2(CCCN2Cc2cccnc2)C1` (stereo not given), for which the Percent Effect was -10.1% in experiment [1]; -1.3% in [2]; -0.843% in experiment [3]; -1.85% with Trypanosoma cruzi; -6.88% in experiment [4]; 7.33% in [5]. Further, the Percent Effect was 9.38% in the experiment filed under Homo sapiens, -2.63% in experiment [6], 2.56% in [7] and -0.361% in experiment [8].
On to `CCc1ccc(O)c(C(=O)NC2CCN(Cc3ccncc3)CC2)c1`, for which the Percent Effect in experiment [1] is -1.01%; in [2], 12.8%; in [3], -9.09%; in the experiment with Trypanosoma cruzi, -4.98%; in [4], 1.64%; in [5], 5.55%. For the same compound, the Percent Effect was 44.9% in the experiment listed under Homo sapiens, 1.44% in experiment [6], 8.43% in [7] and -6.65% in experiment [8].
Consider `CN(C)CC1CN(Cc2ccc3c(c2)OCO3)Cc2nccn2C1` (stereo not given), for which the Percent Effect in [1] was -10.1%; in experiment [2], -42.9%; in experiment [3], 7.99%; in the experiment with Trypanosoma cruzi, 0.682%; in experiment [4] it was -3.64%; in experiment [5], 5.56%. Further, the Percent Effect was 12.4% in the experiment listed under Homo sapiens, 0.526% in experiment [6], 0% in [7] and -1.33% in [8].
In the case of `Cc1nc[nH]c1CN1CCN(C(=O)c2cccs2)[C@H]2CS(=O)(=O)C[C@H]21`, the Percent Effect in [1] was -6.02%; in experiment [2] it was 2.7%; in experiment [3] it was 2.06%; with Trypanosoma cruzi it was -2.81%; in experiment [4] it was 3.85%; in [5], 4.62%. Moreover, the Percent Effect in the experiment filed under Homo sapiens is 5.03%; in [6], 4.79%; in experiment [7] it was 14.6%; in experiment [8], -2.09%.
`O=C(CSc1ccccn1)N1C[C@H]2CC[C@@H]1CN(Cc1cscn1)C2`: the Percent Effect in experiment [1] is -11.4%; in experiment [2] it was 0%; in experiment [3] it was 4.87%; in the experiment on Trypanosoma cruzi it was -3.78%; in experiment [4], -0.35%; in experiment [5], 13.9%. The Percent Effect in the experiment filed under Homo sapiens is 11.3%; in experiment [6], -3.72%; in [7] it was -4.88%; in experiment [8] it was -3.86%.
On to `CCn1ccnc1CN1CCCN(C(=O)c2cccc(C#N)c2)CC1`, for which the Percent Effect in experiment [1] is 0.122%; in experiment [2], 2.56%; in experiment [3], -6.11%; in the experiment on Trypanosoma cruzi, 7.79%; in experiment [4], 7.38%; in experiment [5] it was 0.939%. For the same compound, the Percent Effect in the experiment listed under Homo sapiens worked out at 9.49%; in experiment [6] it was 1.44%; in experiment [7] it was 1.21%; in [8], 1.21%.
With `CC(C)(C)c1cn2nc(N3CCOC(Cn4cncn4)C3)sc2n1` (stereo not given), the Percent Effect in [1] is -1.88%; in [2], 23.1%; in [3], -8.45%; in the experiment on Trypanosoma cruzi, 7.79%; in experiment [4], -2.46%; in experiment [5] it was 12.4%. For the same compound, the Percent Effect is 13.8% in the experiment filed under Homo sapiens, 3.35% in experiment [6], 22.9% in experiment [7] and -5.11% in experiment [8].
In the case of `Cc1nc(C)c(C(=O)NCCNc2ncccc2C#N)s1`, the Percent Effect in [1] was -0.152%; in [2] it was 31.2%; in experiment [3] it was 1.1%; in the experiment on Trypanosoma cruzi, 5.41%; in [4] it was -5.94%; in [5], 18.4%. The Percent Effect is 7.44% in the experiment listed under Homo sapiens, 6.86% in experiment [6], 28.2% in experiment [7] and -11.7% in experiment [8].
